# The OligoGym collection
# Experiments:
# Assay in all cases: pooled miR-30 sensor sort-seq; sequence = guide strand
# Conditions in all cases: shRNA
# MTG1 = target: MTG1
# MTF2 = target: MTF2
# MTDH = target: MTDH
# MTFP1 = target: MTFP1
# MTX3 = target: MTX3
# MYST1 = target: MYST1
# MYO1F = target: MYO1F
# MYRIP = target: MYRIP
# MYST4 = target: MYST4
# Also: reference of the scale not given here.
sequence,measurement,setting,value
TTATAGCTTTAACTCCTTCTGA,sensor-assay potency score (higher = more potent),MTG1,-0.275
ATGATTGAGTTGTAACTCCTGA,sensor-assay potency score (higher = more potent),MTF2,-0.17
TTTGGCTTTATGTCCATCCTGT,sensor-assay potency score (higher = more potent),MTF2,0.854
TAACTTGAACATTTAGATGAGA,sensor-assay potency score (higher = more potent),MTDH,-0.76
TTACACTTTGAGGTGTTCGAAC,sensor-assay potency score (higher = more potent),MTDH,-0.892
TTTGCAGCACTGTAGCATCTTC,sensor-assay potency score (higher = more potent),MTF2,-0.454
TATCGCACCCACGTGTCCCGGT,sensor-assay potency score (higher = more potent),MTFP1,-0.561
TACTCTTCTTGACATATTGTAC,sensor-assay potency score (higher = more potent),MTF2,-0.653
TTATCTTTTTGATAGTGCCAAG,sensor-assay potency score (higher = more potent),MTF2,-1.55
TTCCACAAGATACTGCACCTTT,sensor-assay potency score (higher = more potent),MTF2,0.329
ATTTTGGACATCACAGCTCTGG,sensor-assay potency score (higher = more potent),MTG1,-0.514
TTCTAATTCTTCTGTGTCCTGT,sensor-assay potency score (higher = more potent),MTDH,0.277
TTGGACATCACAGCTCTGGTGA,sensor-assay potency score (higher = more potent),MTG1,-0.544
TCAGCCACACCACCGCCGCTGG,sensor-assay potency score (higher = more potent),MTFP1,-1.36
TAGCTCAGCCACACCACCGCCG,sensor-assay potency score (higher = more potent),MTFP1,-0.967
TTGCTTACTAATCTGTAGGCAA,sensor-assay potency score (higher = more potent),MTDH,-0.352
TCCACCGACCTCTCCAGCCTTC,sensor-assay potency score (higher = more potent),MTFP1,-1.18
ATCAGTTCAGTGACCATCGGGA,sensor-assay potency score (higher = more potent),MTG1,-0.492
TTGGACACCAGGGAGCCAGGTG,sensor-assay potency score (higher = more potent),MTFP1,-0.945
TAGGAGGTTGACATGAAGCAGG,sensor-assay potency score (higher = more potent),MTFP1,-1.07
TTTATCTTTTTGATAGTGCCAA,sensor-assay potency score (higher = more potent),MTF2,-0.334
TTATCTATCACATTGACTTTCA,sensor-assay potency score (higher = more potent),MTX3,-0.0166
TTTGAGGTGCTCCTCCACCAGC,sensor-assay potency score (higher = more potent),MYST1,-1.45
TTCTGGAAGATCTCGAAGCCGT,sensor-assay potency score (higher = more potent),MYO1F,-0.863
TTTTCGTATAATCTTCTGCAGG,sensor-assay potency score (higher = more potent),MYRIP,-1.35
TAGTGTGTCGCTGAAGGTGAGG,sensor-assay potency score (higher = more potent),MYO1F,-0.748
TACTTGAGGCAGTACTCGCAGA,sensor-assay potency score (higher = more potent),MYST1,-0.834
TTTGCCATCAACTTCGTGCACG,sensor-assay potency score (higher = more potent),MYST1,-0.42
TTACTGTTAGCACAACACTTGT,sensor-assay potency score (higher = more potent),MYST4,-0.946
TAGCACTCAGAGTCTCACCAAA,sensor-assay potency score (higher = more potent),MYO1F,-0.917
TTGATGGACAGTGTGCCCCGGA,sensor-assay potency score (higher = more potent),MYST1,-0.00673
TTGCGGTAGATCTCTTTCCCGG,sensor-assay potency score (higher = more potent),MYST1,-0.991
TTATCTCTTATAAACACTCTAA,sensor-assay potency score (higher = more potent),MYRIP,-0.392
TAACACAACAATAGTTGCTTTT,sensor-assay potency score (higher = more potent),MYRIP,-1.01
TTGGTTGCGAGTGATCTTGCGC,sensor-assay potency score (higher = more potent),MYST1,-0.436
TTGAGCACTGCCAAGTCGCCGA,sensor-assay potency score (higher = more potent),MYO1F,-0.541
TTCAGTAACGACATCCTTGTTT,sensor-assay potency score (higher = more potent),MYST4,-0.1
TTTAATAGTAAATTAAATCTTT,sensor-assay potency score (higher = more potent),MYRIP,-0.26
TTCCGGTACATGTTGTCCGTGA,sensor-assay potency score (higher = more potent),MYO1F,0.0719
TTTTGCTCTTCTGTTTTCGTAT,sensor-assay potency score (higher = more potent),MYRIP,-0.368
TTGGCTGCCACTGTCTTCCCAG,sensor-assay potency score (higher = more potent),MYO1F,-0.239
TATTTCATGTACTTGAGGCAGT,sensor-assay potency score (higher = more potent),MYST1,0.803
TACTTCTCTGAGTTCTTCTGTA,sensor-assay potency score (higher = more potent),MYST1,0.544
TTAAATAATAATTCCCACCTTC,sensor-assay potency score (higher = more potent),MYRIP,0.152
TTGACTTGCTTGTGCTTGGGGG,sensor-assay potency score (higher = more potent),MYST1,0.169
